Compounds with a hit are over-represented: about 3.4% of the library has one in this group of screens.
GPR151 activ: activators of human GPR151, primary screen, cell-based, PathHunter beta-arrestin, luminescence. PathHunter beta-arrestin GPR151 cells. 650,000 tested, 1% active. G-protein coupled receptor 151 (Homo sapiens), Q8TDV0. AID 1508602, 2020. activation, % at 11.2 µM; in the data active = activation above about 4.9%;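 note: 0% = median of compound wells and 100% = cells with positive control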
TEAD-YAP inh: TEAD-YAP interaction inhibition, primary screen, TEAD-YAP interaction inhibitor project, luminescence, HEK-TIYL cells; TEAD-Gal4/YAP UAS-luciferase luminescence; inhibition, % at 9.12 µM; 640,000 tested, 1.4% active; in the data active = inhibition above about 32%;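 note: 0% = median of test compound wells and 100% = reference inhibitor wells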
FBW7 activator: FBW7 E3 ligase activators, primary screen, biochemical, AlphaScreen, human. F-box/WD repeat-containing protein 7 (Homo sapiens), Q969H0. AlphaScreen FBW7–phospho-cyclin E peptide binding, activator screen. normalized activity (activation), % at 26.1 µM. 650,000 tested, 0.13% active; in the data active = normalized activity above about 1.9%;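 note: purified mutant Fbw7 with reduced substrate affinity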
MITF inh: MITF inhibitors, primary screen, biochemical, AlphaScreen, human. Microphthalmia-associated transcription factor (Homo sapiens), O75030. AlphaScreen MITF homodimerization, bead proximity signal. inhibition, % at 2.6 µM. 650,000 tested, 0.91% active; in the data active = inhibition above about 50%;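 note: 0% = vehicle wells with protein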
Target sequence (O75030 whole entry, looked up): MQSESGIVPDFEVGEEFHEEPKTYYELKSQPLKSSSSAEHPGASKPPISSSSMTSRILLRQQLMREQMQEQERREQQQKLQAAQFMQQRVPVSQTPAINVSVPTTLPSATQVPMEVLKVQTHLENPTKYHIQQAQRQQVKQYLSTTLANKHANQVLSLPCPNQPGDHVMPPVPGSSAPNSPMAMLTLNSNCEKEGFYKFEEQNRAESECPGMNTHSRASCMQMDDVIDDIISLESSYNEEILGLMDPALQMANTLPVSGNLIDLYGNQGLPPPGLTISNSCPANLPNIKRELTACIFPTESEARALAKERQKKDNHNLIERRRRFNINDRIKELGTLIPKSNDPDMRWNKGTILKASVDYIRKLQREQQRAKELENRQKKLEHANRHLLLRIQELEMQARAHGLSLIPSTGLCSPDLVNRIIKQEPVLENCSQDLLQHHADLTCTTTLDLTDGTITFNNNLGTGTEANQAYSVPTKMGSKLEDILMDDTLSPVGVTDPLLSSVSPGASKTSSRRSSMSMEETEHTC
MITF confirm: MITF inhibitors, retest of hits, confirmation, biochemical, AlphaScreen, triplicate; shares compounds with MITF inh; AlphaScreen MITF homodimerization, biotin/His-MITF beads; inhibition, % at 2.6 µM; 4,700 tested, 16% active;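 active = inhibition above a cutoff derived from the DMSO control wells, cut at about 28% in these data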;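 note: 0% = MITF dimer wells with DMSO only; inhibitors lower the bead chemiluminescence by keeping MITF from dimerizing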
AS interf DR: AlphaScreen optical interference compounds, dose response, counter-screen, biochemical, HTS; 480 tested, 6% active; AlphaScreen optical interference counterscreen, cell-free; shares compounds with MITF inh; IC50, µM; call rule not given here
AS interf ctr: AlphaScreen optical interference compounds, counter-screen for MITF inhibitor project, biochemical, triplicate | shares compounds with MITF inh | AID 1259376, 2018 | 4,700 tested, 7.6% active | LysRS AlphaScreen counterscreen, signal interference | inhibition, % at 2.6 µM;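 active = inhibition above a cutoff derived from the DMSO control wells, cut at about 30% in these data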
Starred values were filed as active, the others as inactive; x = not tested or not shown.

SMILES	GPR151 activ	TEAD-YAP inh	FBW7 activator	MITF inh	MITF confirm	AS interf ctr	others
O=[N+]([O-])c1ccccc1S(=O)(=O)N1CCN(Cc2cccs2)CC1	1.5	-4.3	-0.3	54.6*	9.1	13.4
COCCNc1nc2ccccc2n2nnnc12	0.3	1.2	0.6	-0.3	x	x
CCc1ccc(CN2CCN(C(=O)c3ccccc3F)CC2)cc1	-0.5	16.2	0.1	50.8*	7.9	10.1
CC(=O)Oc1ccccc1C(=O)Nc1c(Cl)cc([N+](=O)[O-])cc1Cl	0.1	2.7	0.0	-2.0	x	x
O=C(CN1CCN(Cc2nc(-c3cccs3)cs2)CC1)N1CCc2ccccc21	-0.6	-3.9	-0.4	58.4*	-8.4	1.6
C/C(CC(=O)Nc1ccccc1)=N\NC(=O)CC#N	2.5	-8.8	-0.9	57.2*	60.7*	34.7*
Cc1nc2ncnn2c(NCC2CCCCC2)c1C	4.2	0.8	-0.3	47.1	x	x
CCOC(=O)C1=C(C)NC(=O)NC1c1cccc([N+](=O)[O-])c1 (configuration not stated)	-1.9	2.4	0.2	0.3	x	x
Cc1ccc(NC(=O)c2ccc([N+](=O)[O-])cc2Cl)c(C)c1	-0.5	-31.4	-0.1	2.7	x	x
COc1ccccc1C(=O)N1CCN(Cc2ccc(Cl)cc2)CC1	-0.2	11.0	-0.2	55.3*	0.7	1.1
COc1ccc(OC)c(CN2CCC(N3CCCC(C)C3)CC2)c1 (configuration not stated)	1.9	1.2	-0.2	50.7*	-6.1	4.1
O=c1[nH]cnc2c1ncn2[C@@H]1O[C@H](CO)[C@@H](O)[C@H]1O	-1.3	-3.8	-0.2	-4.3	x	x
O=C(Cc1ccc(F)cc1)N1CCC[C@@H](Cn2nc(-c3cccs3)ccc2=O)C1	0.2	-12.8	0.0	9.8	x	x
CC(C)(C)c1nc2scc(-c3ccccc3)c2c(=O)o1	0.6	0.5	0.0	2.5	x	x
O=C(NCCNCc1cccs1)c1ccc(F)cc1	-0.8	6.9	0.2	55.3*	-5.0	17.4
COc1cc(OC)c(OC)cc1CN1CCN(Cc2ccccc2C(F)(F)F)CC1	-1.0	-7.5	-0.3	75.9*	4.4	8.1
COc1ccc(CN2CCN(C3CCC(c4ccccc4)CC3)CC2)c(OC)c1OC (configuration not stated)	1.9	7.7	0.0	52.9*	11.7	21.5
O=C1C(=O)N(CC2CCCO2)C(c2ccco2)/C1=C(/O)c1ccc(Cl)cc1 (configuration not stated)	0.5	-17.2	-0.3	52.7*	6.6	9.8
CC1CCCCC1Nc1ncnc2sccc12 (configuration not stated)	3.1	7.4	-0.1	64.3*	2.0	1.6
CCOc1cc(CN2CCN(C3CC4CCC3C4)CC2)ccc1OC (configuration not stated)	0.0	6.3	-0.1	69.1*	-19.7	-1.7
Oc1ccc(-c2nc(-c3ccc(-c4ccccc4)cc3)c(-c3ccc(-c4ccccc4)cc3)[nH]2)cc1	-0.7	9.4	0.1	10.6	x	x
CCOC(=O)Cn1c(=O)c2c(nc3n(Cc4ccc(OC)cc4)c(C)cn23)n(C)c1=O	1.2	12.5	-0.2	8.7	x	x
Cc1ccc(C)c2nc3sc(C(=O)NCc4ccco4)c(N)c3cc12	-1.0	-5.8	-0.1	12.0	x	x
CC1(C(=O)NCc2cccnc2)CC2c3ccccc3C1c1ccccc12 (configuration not stated)	-1.4	0.6	-0.2	1.1	x	x
COc1ccc(-n2nc(C(=O)Nc3cc(Cl)ccc3OC)c3ccccc3c2=O)c(OC)c1	-1.7	-6.2	-0.1	-1.9	x	x
COc1ccc([C@@H](C)NC(=O)CCC2(Cc3ccc(C)cc3)CCC(=O)N2)cc1 (some centres not stated)	0.5	9.3	-0.1	-0.3	x	x
CCc1ccc(NC(=O)C2CC=CCC2C(=O)O)cc1 (configuration not stated)	-0.1	6.0	0.8	83.3*	7.0	8.1
CCc1ccc(CN2CCN(Cc3ccc4ccccc4c3)CC2)cc1	-0.6	-2.0	-0.2	64.0*	-0.4	0.8

Source: PubChem BioAssay
